From PubChem
mHTT CaM bind = disrupts binding of mutant huntingtin to calmodulin | P42858 | AlphaScreen His-mHTT/GST-CaM binding, luminescence | inhibition, % at 15 µM | 190,000 compounds, 3.6% hits;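 also: 0% = both proteins with DMSO and 100% = one protein alone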
Target sequence (P42858 whole entry, looked up, stated change not applied): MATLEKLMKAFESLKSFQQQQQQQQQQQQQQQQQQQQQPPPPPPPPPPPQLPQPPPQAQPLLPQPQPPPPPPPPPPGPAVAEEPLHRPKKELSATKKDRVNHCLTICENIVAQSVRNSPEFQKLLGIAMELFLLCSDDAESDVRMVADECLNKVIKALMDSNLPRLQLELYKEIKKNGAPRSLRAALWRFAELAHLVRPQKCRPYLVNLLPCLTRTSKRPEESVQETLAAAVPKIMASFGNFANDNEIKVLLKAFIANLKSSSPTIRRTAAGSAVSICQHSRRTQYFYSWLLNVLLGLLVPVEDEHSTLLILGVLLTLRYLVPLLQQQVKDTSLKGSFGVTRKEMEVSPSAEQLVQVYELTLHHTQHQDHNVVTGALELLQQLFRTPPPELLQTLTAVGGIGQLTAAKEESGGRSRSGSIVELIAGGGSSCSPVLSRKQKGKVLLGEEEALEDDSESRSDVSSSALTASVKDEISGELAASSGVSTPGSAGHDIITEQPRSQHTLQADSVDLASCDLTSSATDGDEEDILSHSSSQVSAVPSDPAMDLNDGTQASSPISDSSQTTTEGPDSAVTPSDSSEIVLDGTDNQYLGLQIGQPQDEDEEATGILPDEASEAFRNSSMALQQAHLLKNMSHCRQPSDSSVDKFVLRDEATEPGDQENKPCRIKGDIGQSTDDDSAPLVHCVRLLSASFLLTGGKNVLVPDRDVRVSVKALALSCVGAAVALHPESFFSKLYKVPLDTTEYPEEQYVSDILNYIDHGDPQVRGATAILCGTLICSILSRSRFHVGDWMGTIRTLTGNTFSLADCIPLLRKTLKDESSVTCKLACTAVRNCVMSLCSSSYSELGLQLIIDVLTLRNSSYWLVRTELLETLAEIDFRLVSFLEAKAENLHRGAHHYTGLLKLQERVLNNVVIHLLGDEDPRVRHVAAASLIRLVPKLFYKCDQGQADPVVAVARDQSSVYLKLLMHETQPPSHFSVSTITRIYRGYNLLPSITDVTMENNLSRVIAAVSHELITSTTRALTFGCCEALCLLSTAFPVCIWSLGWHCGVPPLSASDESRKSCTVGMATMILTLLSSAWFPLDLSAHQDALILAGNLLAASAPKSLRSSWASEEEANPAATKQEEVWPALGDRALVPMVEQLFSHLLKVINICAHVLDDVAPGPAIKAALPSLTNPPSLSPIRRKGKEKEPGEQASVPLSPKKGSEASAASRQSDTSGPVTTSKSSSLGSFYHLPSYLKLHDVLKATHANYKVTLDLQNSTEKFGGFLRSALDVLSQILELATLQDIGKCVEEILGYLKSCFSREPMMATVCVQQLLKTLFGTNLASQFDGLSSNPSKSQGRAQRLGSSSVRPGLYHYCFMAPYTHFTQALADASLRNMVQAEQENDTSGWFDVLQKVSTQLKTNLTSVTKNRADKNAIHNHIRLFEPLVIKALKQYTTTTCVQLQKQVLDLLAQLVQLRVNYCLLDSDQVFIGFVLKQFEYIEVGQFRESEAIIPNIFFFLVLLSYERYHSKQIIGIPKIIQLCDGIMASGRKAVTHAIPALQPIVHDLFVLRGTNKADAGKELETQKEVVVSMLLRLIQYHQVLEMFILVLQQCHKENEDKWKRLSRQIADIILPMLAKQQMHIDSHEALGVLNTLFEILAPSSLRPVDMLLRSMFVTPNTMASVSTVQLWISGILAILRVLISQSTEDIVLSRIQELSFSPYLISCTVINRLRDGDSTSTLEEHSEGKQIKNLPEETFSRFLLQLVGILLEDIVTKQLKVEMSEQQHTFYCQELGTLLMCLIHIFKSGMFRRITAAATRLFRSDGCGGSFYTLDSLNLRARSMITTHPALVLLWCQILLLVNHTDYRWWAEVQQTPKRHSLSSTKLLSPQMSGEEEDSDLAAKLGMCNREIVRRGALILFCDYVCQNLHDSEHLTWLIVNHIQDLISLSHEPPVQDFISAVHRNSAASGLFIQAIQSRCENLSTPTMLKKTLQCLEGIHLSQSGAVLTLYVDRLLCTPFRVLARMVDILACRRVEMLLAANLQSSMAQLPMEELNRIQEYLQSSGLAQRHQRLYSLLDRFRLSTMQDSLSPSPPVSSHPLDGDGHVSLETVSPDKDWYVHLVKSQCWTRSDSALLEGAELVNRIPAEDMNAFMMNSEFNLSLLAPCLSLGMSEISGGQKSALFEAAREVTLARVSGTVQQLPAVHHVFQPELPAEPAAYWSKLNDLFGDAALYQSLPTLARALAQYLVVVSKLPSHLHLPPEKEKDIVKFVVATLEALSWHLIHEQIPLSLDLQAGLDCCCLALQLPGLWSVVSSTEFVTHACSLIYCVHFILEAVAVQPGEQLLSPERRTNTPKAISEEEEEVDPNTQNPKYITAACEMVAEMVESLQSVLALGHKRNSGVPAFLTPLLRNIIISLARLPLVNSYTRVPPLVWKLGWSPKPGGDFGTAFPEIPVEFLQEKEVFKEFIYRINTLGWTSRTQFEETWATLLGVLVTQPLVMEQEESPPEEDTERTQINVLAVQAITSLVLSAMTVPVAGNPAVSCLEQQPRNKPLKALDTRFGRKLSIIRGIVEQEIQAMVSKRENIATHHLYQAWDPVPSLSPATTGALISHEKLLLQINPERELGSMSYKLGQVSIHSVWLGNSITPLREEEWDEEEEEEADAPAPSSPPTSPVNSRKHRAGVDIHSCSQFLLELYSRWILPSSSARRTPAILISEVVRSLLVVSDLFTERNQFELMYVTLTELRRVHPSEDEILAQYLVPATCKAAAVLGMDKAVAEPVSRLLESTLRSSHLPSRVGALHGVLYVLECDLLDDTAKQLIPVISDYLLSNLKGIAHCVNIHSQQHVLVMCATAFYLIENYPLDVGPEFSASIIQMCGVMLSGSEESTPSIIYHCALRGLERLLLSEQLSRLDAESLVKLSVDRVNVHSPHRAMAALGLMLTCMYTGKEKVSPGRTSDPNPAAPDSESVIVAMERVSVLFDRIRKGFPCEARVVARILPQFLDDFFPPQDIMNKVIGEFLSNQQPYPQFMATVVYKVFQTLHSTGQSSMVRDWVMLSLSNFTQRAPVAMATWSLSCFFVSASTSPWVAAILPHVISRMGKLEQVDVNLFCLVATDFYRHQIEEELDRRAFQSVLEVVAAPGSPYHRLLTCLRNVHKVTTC
Pf apPOL inh = Pf-apPOL DNA polymerase inhibition; Recombinant Pf-apPOL, molecular beacon fluorescence, 1.5 h; inhibition, % at 10 µM; 210,000 compounds, 0.25% hits; AID 1794808
Active calls of the source: *; i = inactive; · = no result shown. Shown is part of a subset that was picked to be rich in hits. Rule as the data show it: active = inhibition above about 50%; inactive = the rest.

SMILES	mHTT CaM bind	Pf apPOL inh
COc1cccc(CNC(=O)C2(C)CCCN(C(=O)c3ccc(Cl)cc3)C2)c1 (stereo unspecified)	-4	5
CC1=C(C#N)C(=O)N(CCO)C(=O)/C1=C/c1ccc(-c2ccc3c(c2)COC3=O)o1	60*	-4
Cc1ccnc(NC(c2cccs2)c2ccc3cccnc3c2O)c1 (stereo unspecified)	100*	4
COc1ccc(C(NC(C)=O)c2cc(Cl)c3cccnc3c2O)cc1 (stereo unspecified)	100*	7
CN(CC(=O)NC1CCCCCC1)S(=O)(=O)c1ccc2[nH]c3c(c2c1)CCCC3	59*	-1
O=C(Nc1ccccc1)C1CCN(c2ccc3ccccc3c2)C1=O (stereo unspecified)	3	-3
O=C(NCCCc1ccccc1)c1ccc2c(c1)NC(=O)C1CCCN21 (stereo unspecified)	67*	4
COc1ccc(NC(=O)Cn2nc([N+](=O)[O-])c(Br)c2C)cc1OC	0	2
CC(C)CC1C(=O)N(Cc2cn(CCC3OCCCO3)nn2)CCS(=O)(=O)N1Cc1ccc(-c2ccccc2)cc1 (stereo unspecified)	54*	-6
COc1cccc(CNC(=O)N2CCCC2c2nc(-c3ccc(F)cc3F)no2)c1 (stereo unspecified)	0	2
CCCNc1nc(C(Cl)(Cl)Cl)nc2ccccc12	-74	-7
O=C(c1ccc2c(c1)CC(=O)N2Cc1ccccc1)N1CCN(c2ccccn2)CC1	54*	-1
CCCCNC(=O)C1=C(C)C(=O)OC12CCCCCC2	1	0
O=c1cc2oc3cc(O)c(O)cc3c(-c3ccccc3O)c-2cc1O	85*	i
Cc1cccc(NC(=O)c2ccccc2Cl)c1	-4	-10
O=c1c(-c2ccc(Br)cc2)coc2cc(O)cc(O)c12	52*	33
O=C(Cc1c([N+](=O)[O-])cc([N+](=O)[O-])cc1S(=O)Cc1ccccc1)Nc1ccccc1 (stereo unspecified)	84*	-3
Cc1ccccc1C(=O)Nc1cc(-c2ccsc2)no1	-5	-1
Clc1ccc(Nc2ncnc3c2cnn3-c2ccccc2)c(Cl)c1	14	3
CC(C)C1N=C(c2ccc3c(c2)OCO3)CC(c2cc(Br)ccc2O)N1 (stereo unspecified)	31	-3
COC(=O)CNC(=O)N1CCCC1c1ccc(C)cc1 (stereo unspecified)	-6	6
Cc1cc(O)c2c(c1)C(=O)c1cc(O)cc(O)c1C2=O	·	-68
Clc1ccc(-c2cn3nc(-c4ccccc4)sc3n2)cc1	3	-6
O=C1c2cccc([N+](=O)[O-])c2C(=O)N1CNc1ccccc1Cl	9	-1
O=C(Nc1c2c(nn1-c1cccc(Cl)c1)CSC2)c1cc([N+](=O)[O-])ccc1Cl	3	-7
SMILES	mHTT CaM bind	Pf apPOL inh
CCOc1ccc(-n2c(SC(CC)C(=O)N(CC)CC)nc3n[nH]c(C)c3c2=N)cc1 (stereo unspecified)	52*	-3
CCC(C)(C)C1CCc2c(sc(N)c2C#N)C1 (stereo unspecified)	·	97*
CCN1C(=O)Cc2ccccc2C1C(=O)N1CCN(c2ccccc2Cl)CC1 (stereo unspecified)	9	-1
O=c1[nH]c2ccccc2nc1C=C(O)c1ccco1	-4	-8
OCCN1CCN(C(c2cccs2)c2ccc3cccnc3c2O)CC1 (stereo unspecified)	100*	96*
CCc1cc(C(=O)Nc2ccc(F)cc2)no1	-8	-5
Cc1ccc(Cl)cc1NC(=O)c1ccc(OC(C)C)cc1	-4	0
CC1CCc2c(sc3nc4c5ccccc5c(NCc5ccco5)nn4c(=O)c23)C1 (stereo unspecified)	35	0
O=C(Nc1ccccc1F)C1CC(=O)N(c2ccc(Br)cc2)C1 (stereo unspecified)	2	0
CC(=O)Nc1cccnc1-c1ccc(C(=O)Nc2ccc(C(C)C)cc2)cc1	24	1
Cc1cccc(C(=O)Sc2n[nH]c(=O)[nH]c2=O)c1	70*	-12
N#CC1=C(N)N(c2ccc(Cl)cc2)C2=C(C(=O)CCC2)C1c1cccnc1 (stereo unspecified)	1	-1
CN(C)C=CC(=O)c1ccc(S(=O)(=O)c2ccccc2)cc1	·	-2
CCc1nnc(NC(=O)c2cc(-c3cccc(OC)c3)nc3ccccc23)s1	0	-2
O=C(O)c1cc2ncccn2n1	-1	52*
COc1ccccc1-c1cc(-c2cc(Cl)ccc2O)n[nH]1	30	-5
CC(=O)N1CCc2ccccc2C1C(=O)N1CCN(c2cccc(Cl)c2)CC1 (stereo unspecified)	78*	-3
CC(CCc1ccccc1)Nc1nc(Cl)nc(NCCN2CCOCC2)n1 (stereo unspecified)	62*	2
O=C(Cc1cccs1)N1CCc2c(nc3cc(-c4ccccc4Cl)[nH]n3c2=O)C1	33	0
Cc1cccc(NC(=O)N2CCC(N3CCN(Cc4ccccc4)C3=O)CC2)c1C	100*	-4
O=[N+]([O-])c1ccccc1-c1ccc(/C=C/c2ccncc2)o1	69*	6
COc1ccccc1N1CCN(C(=O)CCC(=O)N2CCN(c3ccccc3OC)CC2)CC1	-2	1
COc1cc(OC)cc(C(=O)Nc2nc(C(=O)NC(C)c3ccccc3)cs2)c1 (stereo unspecified)	-9	-3
CC(C)Sc1ccc(CC(=O)N(Cc2cccn2C)C2CC2)cc1	9	-3
COc1ccc(Cl)cc1NC(=O)Nc1ccc2nc(C)cc(OC)c2c1	97*	85*
SMILES	mHTT CaM bind	Pf apPOL inh
Cc1nc(C2CCCN(Cc3cccc4[nH]ccc34)C2)n[nH]1 (stereo unspecified)	18	-7
Cc1cccc(C2=NN(C(=O)CN3CCOCC3)C(c3ccc(Cl)cc3)C2)c1 (stereo unspecified)	79*	-2
Cc1ccc(C2CC(C(F)(F)F)n3nc(C(=O)Nc4cccnc4)cc3N2)cc1 (stereo unspecified)	8	-2
CCOC(=O)CCCNC(=O)O[C@@H]1C[C@H]2C[C@@H]1[C@H]1CCCCN1C2	85*	-3
COc1ccc(NC(=O)c2cc3c(n2C)CCN(Cc2ccccc2)C3)cc1	17	-9
CCc1ccc(N2N=C(C)/C(=C\c3ccc(N(C)C)cc3)C2=O)cc1	70*	-1
CC1=Nc2ccccc2C1=Cc1sc(=O)n(-c2ccccc2)c1O	26	4
CCc1ccc(-n2c(SCC(=O)NC(C)CC)nc3n[nH]c(C)c3c2=N)cc1 (stereo unspecified)	91*	-3
Cc1ccc2nc(/C(C#N)=C/c3cccc(Br)c3)[nH]c2c1	-21	-2
Fc1ccccc1CN1CCc2nc(N3CCN(c4ncccn4)CC3)ncc2C1	100*	-1
Cc1ccc2[nH]cc(CCN3CC(C(=O)Nc4ccc5c(c4)OCO5)CC3=O)c2c1 (stereo unspecified)	35	0
CCN1CCn2cc(C(=O)NCc3ccc(F)cc3)nc2C1	42	-5
Cc1ccc(-c2nn(-c3ccccc3)cc2C=O)cc1	-10	-4
